Consider 27 compounds from PubChem BioAssay (NCATS).

Results filed as inconclusive are left out. A call without a number means that no potency is given here. Active and inactive are the calls of the source. The call rests on the fitted dose curve; in most records, active means well fitted cell-killing curve with a large enough effect; inconclusive means small, poorly fitted or top-dose-only effect; inactive means flat fitted curve, though single readings scatter. Non-standard residues stand in square brackets, D forms with d. Residues, ends and D or L forms follow the SMILES beside them. *: point of attachment. Sta = CC(C)C[C@H](N)[C@@H](O)CC(=O)O; Isovaleryl = CC(C)CC(=O)*
Potency means the concentration at half of the fitted maximal effect.

The nature of this test: qHTS of pediatric cancer cell lines to identify multiple opportunities for drug repurposing: Confirmatory screen for SK-N-SH cells (AID 1347129).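 Further: cells exposed to compound for 48 h before viability read; nearly all actives have a fitted effect of over 60% in size.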 Particulars: SK-N-SH neuroblastoma cell viability; series mostly up to 46.1 µM. The text has this: Drug repurposing or repositioning has been offered as a strategy for drug development in oncology programs. This approach has special potential for childhood cancers and other rare or orphan diseases, where the expected return on new drug development has been a disincentive to pharmaceuticals.
In this project we exploit the poly-pharmacology of drugs to discover new indications via phenotypic screening of a panel of 19 well-characterized cell lines derived from solid tumors seen in children and adolescents. The goal is to identify approved drugs with previously unrecognized anticancer properties that has the potential to reveal new mechanisms and biological processes involved in carcinogenesis or drug resistance. We employed a titration-based paradigm (quantitative high-throughput screening or qHTS), where all compounds were tested at multiple concentrations for their effect on cell viability. Concentration-response curves (CRCs) were derived directly from the primary screen, and both potency and efficacy values were used to identify compounds with robust bioactivity profiles. We screened the NIH Chemical Genomics Center (NCGC) Pharmaceutical Collection (NPC) and Mechanism Interrogation Plate (MIPE) small molecule collections of approved and investigational compounds against these cell lines; and measured metabolically active cells after 48 hours of compound treatment as a proxy for cell viability.
Assay Submitter: Nathalia J. Martinez, National Center for Advancing Translational Sciences, National Institutes of Health, Rockville, MD, USA; email: natalia.martinez@nih.gov
[1] Shen, M et al. Quantitative high-throughput phenotypic screening of pediatric cancer cell lines identifies multiple opportunities for drug repurposing. Oncotarget 2017 Dec 19;9(4):4758-4772. PMID 29435139.
The cells were obtained from University of North Carolina (UNC), Pediatric Preclinical Testing Program (PPT), and Coriell Institute (CI).
qHTS cell viability assay:
Cells were assayed in growth media at a density of 500-1,000 cells/well. Five microliters of cells were dispensed into 1,536-well, white, solid-bottom, TC-treated plates (Greiner Bio One) using a multidrop dispenser and incubated at 37 degrees C, 5% CO2, under a humidified atmosphere for 5 hours. Twenty-three nanoliters of compounds and controls (neutral control DMSO or positive control bortezomib at final concentration of 2.3 µM) were subsequently transferred by Kalypsys pintool. For primary screens, the MIPE collection was tested at 11-point dilutions (final concentrations range from 0.78 nM to 46 µM) and the NPC collection at 8-point dilutions (final concentrations range from 0.59 nM to 46 µM). Compounds tested in follow-up screens were assayed at 11-point dilutions. Cells were incubated for 48 hours, followed by addition of 3 µL of CellTiter-Glo (Promega). After a 15 min incubation at room temperature, samples were analyzed for luminescence intensity using a ViewLux High-throughput CCD imager equipped with clear filters.
A general note: In qHTS, concentration-response curves come from the screen itself.
With `CCc1nc(N)nc(N)c1-c1ccc(Cl)cc1`, the Potency entry was “inactive”.

Regarding `Cc1c(C(=O)NN2CCCCC2)nn(-c2ccc(Cl)cc2Cl)c1-c1ccc(Cl)cc1`, the Potency entry is “inactive”.

On to `Cc1nc(Nc2ncc(C(=O)Nc3c(C)cccc3Cl)s2)cc(N2CCN(CCO)CC2)n1`, for which the Potency is 4.18 µM (active).

In the case of `COc1cc(C(C)=O)ccc1OCCCN1CCC(c2noc3cc(F)ccc23)CC1`, the Potency entry is “inactive”.

As to `CN(C)c1ccc(O)c2c1C[C@H]1C[C@H]3[C@H](N(C)C)C(=O)C(C(N)=O)=C(O)[C@@]3(O)C(=O)C1=C2O`, the Potency was 11.8 µM (active).

As to `CCN(CC)C(=S)SSC(=S)N(CC)CC`, the Potency entry was “inactive”.

For `CC(S)C(=O)NCC(=O)O` (configuration not stated), the Potency result is “inactive”.

As for `CS(=O)(=O)OCCCCOS(C)(=O)=O`, the Potency result was “inactive”.

In the case of `Nc1ncn([C@H]2C[C@H](O)[C@@H](CO)O2)c(=O)n1`, the Potency entry was “inactive”.

For `CC(C)C[C@H](NC(=O)[C@H](Cc1ccccc1)NC(=O)c1cnccn1)B(O)O`, the Potency is 0.0332 µM (active).

With `O=C(CCc1ccc(O)cc1)c1c(O)cc(O)cc1O`, the Potency entry was “inactive”.

`C=C(c1ccc(C(=O)O)cc1)c1cc2c(cc1C)C(C)(C)CCC2(C)C`: the Potency entry was “inactive”.

With `c1cnc2cc3c(cc2n1)C1CNCC3C1`, the Potency result is “inactive”.

As for `O=C1c2c(O)cc(O)cc2OC(c2ccc(O)c(O)c2)C1O` (configuration not stated), the Potency result was “inactive”.

As to `CCN(CCO)CCCC(C)Nc1ccnc2cc(Cl)ccc12` (configuration not stated), the Potency entry is “inactive”.

With `CC(C)CC(=O)N[C@H](C(=O)N[C@H](C(=O)N[C@@H](CC(C)C)[C@@H](O)CC(=O)N[C@@H](C)C(=O)N[C@@H](CC(C)C)[C@@H](O)CC(=O)O)C(C)C)C(C)C` (Isovaleryl-VV[Sta]A[Sta]-OH), the Potency result was “inactive”.

`Cc1cc(C2CCCCC2)n(O)c(=O)c1`: the Potency is 2.35 µM (active).

As to `CCN(CC)CCOc1ccc(Nc2ncc3cc(-c4c(Cl)cccc4Cl)c(=O)n(C)c3n2)cc1`, the Potency was 0.833 µM (active).

In the case of `CN(C)c1ccc2nc3ccc(=[N+](C)C)cc-3sc2c1`, the Potency is 4.18 µM (active).

As for `Cc1ccc(NC(=O)c2ccc(CN3CCN(C)CC3)cc2)cc1Nc1nccc(-c2cccnc2)n1`, the Potency result is “inactive”.

Regarding `O=C(NCC1CCCCN1)c1cc(OCC(F)(F)F)ccc1OCC(F)(F)F` (configuration not stated), the Potency result was “inactive”.

As to `Nc1ccn([C@@H]2O[C@H](CO)[C@@H](O)C2O)c(=O)n1` (some centres not stated), the Potency result was “inactive”.

For the compound `Cc1ccc(Nc2nccc(N(C)c3ccc4c(C)n(C)nc4c3)n2)cc1S(N)(=O)=O`, the Potency is 18.7 µM (active).

For the compound `CCOc1cc(CC(=O)N[C@@H](CC(C)C)c2ccccc2N2CCCCC2)ccc1C(=O)O`, the Potency result is “inactive”.

Consider `Nc1nc(OCc2ccccc2)c2[nH]cnc2n1`, for which the Potency entry is “inactive”.

Turning to `Oc1ccc(-c2nc(-c3ccc(F)cc3)c(-c3ccncc3)[nH]2)cc1`, the Potency was 5.26 µM (active).

Turning to `C[C@]12CCC(=O)C=C1CC[C@@H]1[C@H]2[C@@H](O)C[C@@]2(C)[C@H]1CC[C@]2(O)C(=O)CO`, the Potency result was “inactive”.
